± gives the standard deviation.
These sequences were tested on EfPiwi piRISC loaded with piRNA #1 (26 nt) (assay: pre-steady-state target cleavage rate (min^-1); auxiliary factor: 500 nM Ephydatia muelleri Gtsf1; guide: piRNA #1 5'p-UGAGGUAGUAGGUUGUAUAGUAUCCA; MIWI and MILI are mouse PIWI proteins and EfPiwi is from a freshwater sponge; tags in brackets are library labels; higher = faster piRNA-guided slicing of the target).
Outline: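 Three pooled Cleave-'n-Seq trials supplied the data, with k3 capped at 0.0001 min^-1. In each, […] transcribed, DNA-blocked target RNA library and 1 nM active affinity-purified piRISC with one synthetic guide reacted in HEPES–potassium acetate buffer at 33 °C for 0–8 or 0–960 min, with or without 500 nM GTSF1 partner protein. Uncleaved targets were sequenced and normalised to depth and to weakly complementary targets. A burst-and-steady-state fit provided the pre-steady-state cleavage rate.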

Sequence | pre-steady-state target cleavage rate
GGAGACGAUACUAUACAACCUACUUGGAGA [g7:g24:cont:t1A] | 0.00429 ± 0.0022
GGAGACCAUACUAUACAACCUACUAGCCUCA | 0.00697 ± 0.0031
GGAGAGGAUACUAUACAACUUACUACCUCA | 0.0083 ± 0.0042
GGAGUGGAUACUAUACGACCUACUACCUCA | 0.0922 ± 0.036
GGAGACCAUACUAUACGAACCUACUACCUCA | 0.0108 ± 0.0042
GGAGACCUAACUAUACAACCUACAACCUGA | 0.00402 ± 0.0029
GGAGACCUUACUAUACAACCUAGUACGUCA | 0.00357 ± 0.0023
GGAGACCUAUGAUAUGUACCAACUACCACA | < 0.0001
GGAGACGAUACUAUACUAACCUACUACCUCA | 0.00448 ± 0.0044
GGAGACCUAUGAUAUGUACCCACUACCUCA | < 0.0001
GGAGACCUAUGAUAUGAUCCUAGUACCUCA | < 0.0001
GGAGAGGAUACUAUACAACCUAGUUCCUCA | 0.00396 ± 0.0022
GGAGACCAUACUAUACAAGCCUACUACCUCA | 0.00453 ± 0.0032
GGAGACCUUACUAUACAACCUAGUACCUGA | 0.00509 ± 0.0037
GGAGACGAUACUAUACAACCUUCUACGUCA | 0.00448 ± 0.0019
GGAGACCUAUGAUAUGUACCUACAUACCUCA | < 0.0001
GGAGACGAUACUAUACAACCCUACUACCUCA | 0.00604 ± 0.0029
GGAGUGGAUACUAUACAACCUACUAGCUGA | 0.00461 ± 0.0027
GGAGUGGAUACUAUACAAUCCUACUACCUCA | 0.0124 ± 0.0065
GGAGAGGAUACUAUACAACCUAGUACCUGA | 0.00379 ± 0.0015

Sequence | pre-steady-state target cleavage rate
GGAGAGGAUACUAUACGAACCUACUACCUCA | 0.0069 ± 0.0052
GGAGUGGAUACUAUAGAACCUACUACCACA | 0.0024 ± 0.001
GGAGAGGAUACUAUACAACGUACAACCUCA | 0.00357 ± 0.0017
GGAGACCAUACUAUACAGCCUACUACCUCA | 0.16 ± 0.053
GGAGACCUUACUAUACAAGCCUACUACCUCA | 0.00541 ± 0.0031
GGAGACGAUACUAUUCAACCUACUACCACA | 0.00322 ± 0.0017
GGAGACCAUACUAUACAACCUACUACUUCA | 0.00607 ± 0.0024
GGAGUGGAUACUAUACAUCCUACUAGCUCA | 0.00367 ± 0.0024
GGAGACCUAUGAUAUCAACCUACAUGCUCA | < 0.0001
GGAGAGGAUACUAUACAACCUAUCUACCUCA | 0.00568 ± 0.0029
GGAGUGGAUACUAUACAACCUACUACCUACA | 0.068 ± 0.024
GGAGACGAUACUAUACAACCUAGUAGCUCA | 0.00474 ± 0.0023
GGAGACGAUACAUACAACCUACUACCUCA | 0.00551 ± 0.0028
GGAGAGGAUACUAUACAACCUGCUACCUCA | 0.114 ± 0.043
GGAGAGGAUACAAUACAACCUACAACCUCA | 0.00231 ± 0.0018
GGAGACCUUACUAUACAACGCUACUACCUCA | 0.00566 ± 0.0038
GGAGUGGAAUACUAUACAACCUACUACCUCA | 0.122 ± 0.045
GGAGAGGAUACUAUACAACCUACGACCUCA | 0.00309 ± 0.0016
GGAGUGGAUACUAUACAACCUACUUGCUCA | 0.0047 ± 0.0026

Source: the supplement of paper PMC10338343
